Screening results from PubChem.
This excerpt belongs to a sample that is enriched for hits.
AmpC no deterg: qHTS Inhibitors of AmpC Beta-Lactamase (assay without detergent); P00811; AmpC nitrocefin hydrolysis, absorbance 480 nm, 0.0001% Triton; Potency, µM (highest dose often 57.1 µM), usual class: inhibitors; actives 0.52% (n = 330,000); AID 485341, 2010; note: nearly all actives have a fitted effect of over 20% in size
Target sequence (P00811 whole entry, looked up): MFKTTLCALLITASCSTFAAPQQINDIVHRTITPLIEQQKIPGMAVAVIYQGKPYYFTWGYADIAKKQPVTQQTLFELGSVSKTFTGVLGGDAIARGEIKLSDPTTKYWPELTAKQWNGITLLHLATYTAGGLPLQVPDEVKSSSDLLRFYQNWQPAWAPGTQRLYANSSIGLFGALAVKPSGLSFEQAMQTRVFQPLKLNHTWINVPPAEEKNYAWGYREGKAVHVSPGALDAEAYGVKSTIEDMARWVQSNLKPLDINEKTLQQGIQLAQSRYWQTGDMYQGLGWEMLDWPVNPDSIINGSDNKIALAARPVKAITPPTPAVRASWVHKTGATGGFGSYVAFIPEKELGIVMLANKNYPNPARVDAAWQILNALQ
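AmpC (5.3 nM in the dispensed reagent) in 20 mM phosphate pH 7.0 with 0.01% (detergent screen) or 0.0001% Triton X-100 was preincubated with compounds for 15 min at room temperature. Nitrocefin was then added from an 800 uM solution, and hydrolysis was followed at 480 nm.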
SARS PLP yeast: qHTS of Yeast-based Assay for SARS-CoV PLP; S. cerevisiae expressing SARS-CoV PLpro, growth rescue; Potency, µM (series often up to 32.9 µM), actives largely listed as activators; actives 0.19% (n = 330,000); calls by dose curve; note: nearly all actives have a fitted effect of over 55% in size
AmpC inh detg: qHTS Inhibitors of AmpC Beta-Lactamase (assay with detergent). P00811. actives 0.041% (n = 370,000). Potency, µM (doses to about 114 µM), hits mostly inhibitors. AmpC hydrolysis of nitrocefin, absorbance 480 nm, 0.01% Triton. AID 485294, 2010; note: nearly all actives have a fitted effect of over 25% in size
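20 mM phosphate pH 7.0 + 0.01% (detergent screen) or 0.0001% Triton X-100; 5.3 nM AmpC reagent; cpd preinc 15 min RT; nitrocefin (800 uM stock) to start; A480 q20 s × 4 min; Activity was normalised to no-enzyme and no-compound control wells.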
Cycloheximide cs: Cycloheximide Counterscreen for Small Molecule Inhibitors of Shiga Toxin | cell reporter, cycloheximide protein synthesis inhibition counterscreen | max response, % | actives 12% (n = 300,000) | AID 2314, 2010; in the data active = max response mostly above about 13%, no sharp cut-off; inactive = mostly below about 14%; note: read at 38.3 µM for the half of the compounds with a filed dose
Shiga toxin inh: A qHTS for Small Molecule Inhibitors of Shiga Toxin | Vero cells, Shiga toxin protein synthesis inhibition reporter | actives 9.2% (n = 290,000) | inhibition, % at 38.7 µM | AID 2315, 2010; in the data active = inhibition mostly above about 28%, no sharp cut-off; inactive = mostly below about 43%
AMA1 RON2 block: qHTS for Inhibitors of AMA1-RON; Towards Development of Antimalarial Drug Lead: Primary Screen. Plasmodium falciparum AMA1 (3D7) - RON2 peptide interaction. AlphaScreen AMA1-biotinylated RON2 peptide binding. Potency, µM (series often up to 58.2 µM), most hits filed as inhibitors. actives 0.2% (n = 360,000); note: nearly all actives have a fitted effect of over 45% in size
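AMA1 (3D7) with his tag at 25 nM final met compounds first, then biotinylated RON2 peptide at 25 nM; detection used donor plus acceptor beads, 10 µg/mL apiece, read by AlphaScreen after 30 min at room temperature.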
Numbers stand for hits; [ ] = remark or other dose. Unless noted, calls come from the whole dose curve; as a rule, active = well fitted curve in the direction sought with a large enough effect; inconclusive = small, poorly fitted or top-dose-only effect, or another doubt; inactive = no such curve, though single readings can be large; an effect the other way counts as inactive or inconclusive.

How did CCCc1ccc(-c2ccc(C(=O)Oc3ccc(OCC)cc3)cc2)nc1 do in these assays?
AmpC inh detg: inactive

Results for CCOc1ccc(C(=O)N(CC)CC(=O)Nc2ccc3c(c2)OCCO3)cc1OCC ?
AmpC no deterg: inactive; SARS PLP yeast: inactive; AmpC inh detg: inactive; AMA1 RON2 block: inactive

How did COc1cc(/C=C(/C#N)c2nc3ccccc3[nH]2)ccc1OCc1ccc(C(=O)O)o1 do in these assays?
AmpC no deterg: inactive; SARS PLP yeast: inactive; AmpC inh detg: inactive; Cycloheximide cs: inactive; Shiga toxin inh: inactive; AMA1 RON2 block: inactive

What do the screens show for `Cc1cc(C)cc(NC(=O)Nc2ccc(-n3ccc(C(F)(F)F)n3)cc2)c1`?
AmpC no deterg: inactive; SARS PLP yeast: inactive; AmpC inh detg: inactive; Cycloheximide cs: inactive; Shiga toxin inh: inactive; AMA1 RON2 block: inactive

Results for Cc1ccc(OCC(=O)c2c[nH]c3ccccc23)c([N+](=O)[O-])n1 ?
AmpC no deterg: inactive; SARS PLP yeast: inactive; AmpC inh detg: inactive; Cycloheximide cs: 51.2; Shiga toxin inh: 80.6; AMA1 RON2 block: inactive

How did Cc1ccc(C(=O)/C=C/Nc2ccc3c(c2)OCO3)cc1 do in these assays?
AmpC no deterg: inactive; SARS PLP yeast: inactive; AmpC inh detg: inconclusive; Cycloheximide cs: 61.1; Shiga toxin inh: 164.3; AMA1 RON2 block: inactive

What do the screens show for `COc1ccc2cc(-c3ccccc3)ncc2c1`?
AmpC no deterg: inactive; SARS PLP yeast: inactive; AmpC inh detg: inactive; Cycloheximide cs: 42; Shiga toxin inh: 85; AMA1 RON2 block: inactive

What do the screens show for `O=C(Nc1ccccc1F)n1ncc2cc(Cl)ccc21`?
AmpC no deterg: inactive; SARS PLP yeast: inactive; AmpC inh detg: inactive; Cycloheximide cs: 12; Shiga toxin inh: inactive; AMA1 RON2 block: inactive

How did Cc1[nH]n(C(N)=S)c(=O)c1N=Nc1cc(-c2ccc(Br)cc2)[nH]n1 do in these assays?
AmpC no deterg: inactive; SARS PLP yeast: inactive; AmpC inh detg: inactive; Cycloheximide cs: 34.6; Shiga toxin inh: inactive; AMA1 RON2 block: inactive

What do the screens show for `CCOC(=O)c1sc(NC(=O)CS(=O)(=O)c2ccc(C)cc2)nc1C`?
AmpC no deterg: inactive; SARS PLP yeast: inactive; AmpC inh detg: inactive; Cycloheximide cs: inactive; Shiga toxin inh: inactive; AMA1 RON2 block: inactive

What do the screens show for `CCN(CC)c1ccc(NC(=O)COC(=O)c2cccs2)cc1`?
AmpC no deterg: inactive; SARS PLP yeast: inactive; AmpC inh detg: inactive; Cycloheximide cs: 44; Shiga toxin inh: 55; AMA1 RON2 block: inactive

How did COC(=O)N1C(=O)[C@](c2ccccc2)(C2CCCCC2)N1C(=O)OC do in these assays?
AmpC no deterg: inactive; SARS PLP yeast: inactive; AmpC inh detg: inactive; Cycloheximide cs: inactive; Shiga toxin inh: inactive; AMA1 RON2 block: inactive

What do the screens show for `Cc1cccnc1NC(N)=S`?
AmpC no deterg: inactive; SARS PLP yeast: inactive; AmpC inh detg: inactive; Cycloheximide cs: inactive; Shiga toxin inh: inactive; AMA1 RON2 block: inactive

How did CCc1cc2c(=O)c(-c3ccc4c(c3)OCCO4)coc2c(CN2CCCCC2C)c1O (stereo not drawn) do in these assays?
AmpC no deterg: inactive; SARS PLP yeast: inactive; AmpC inh detg: inactive; Cycloheximide cs: inactive; Shiga toxin inh: inactive; AMA1 RON2 block: inactive

What do the screens show for `O=C1C(=O)N(c2nccs2)C(c2ccccc2)/C1=C(\O)c1ccc2c(c1)OCCO2` (stereo not drawn)?
AmpC no deterg: inactive; SARS PLP yeast: inactive; AmpC inh detg: inactive; Cycloheximide cs: inactive; Shiga toxin inh: inactive

Results for CC1CCCN(C(=O)CSc2nnc(-c3ccc(O)cc3)o2)C1 (stereo not drawn) ?
AmpC no deterg: inactive; SARS PLP yeast: inactive; AmpC inh detg: inactive; Cycloheximide cs: inactive; Shiga toxin inh: inactive; AMA1 RON2 block: inactive

How did CCN(CC)CC(=O)Nc1sc(C)cc1C(=O)c1ccccc1 do in these assays?
AmpC no deterg: inactive; SARS PLP yeast: inactive; AmpC inh detg: inactive; Cycloheximide cs: inactive; Shiga toxin inh: inactive; AMA1 RON2 block: inactive

How did Cc1ccc(S(=O)(=O)N(CCc2ccccc2)CC(=O)Nc2ccc(Br)cc2)cc1 do in these assays?
AmpC inh detg: inactive

Results for O=C(COc1ccc(Cl)cc1)Nc1ccc2c(c1)CCC2 ?
AmpC no deterg: inactive; SARS PLP yeast: inactive; AmpC inh detg: inconclusive; Cycloheximide cs: inactive; Shiga toxin inh: inactive; AMA1 RON2 block: inactive[2.32 µM]

What do the screens show for `Cc1cccc(CNCCc2c[nH]c3ccccc23)c1`?
AmpC no deterg: inactive; SARS PLP yeast: inactive; AmpC inh detg: inactive; Cycloheximide cs: inactive; Shiga toxin inh: inactive; AMA1 RON2 block: inactive

Results for CCCN1CCC[C@@H]2Cc3nc(N)ncc3C[C@H]21 ?
AMA1 RON2 block: inactive

Results for Cc1ccccc1CNC(=O)Cc1ccccc1[N+](=O)[O-] ?
AmpC no deterg: inactive; SARS PLP yeast: inactive; AmpC inh detg: inconclusive; Cycloheximide cs: 58; Shiga toxin inh: 62; AMA1 RON2 block: inactive

Results for Cc1cc(C)nc(NC(=O)CSc2nc3ccccc3s2)n1 ?
AmpC no deterg: inactive; SARS PLP yeast: inactive; AmpC inh detg: inactive; Cycloheximide cs: 33.0; Shiga toxin inh: 82.6; AMA1 RON2 block: inactive

Results for Cc1ccc(C(=O)c2cncc(Br)c2)cc1 ?
AmpC no deterg: inactive; SARS PLP yeast: inactive; AmpC inh detg: inconclusive; Cycloheximide cs: 21.9; Shiga toxin inh: inactive; AMA1 RON2 block: inactive

What do the screens show for `Cc1ccc(N(CC(=O)NCC2CCCO2)S(C)(=O)=O)cc1Cl` (stereo not drawn)?
AmpC no deterg: inactive; SARS PLP yeast: inactive; AmpC inh detg: inconclusive; Cycloheximide cs: inactive; Shiga toxin inh: inactive; AMA1 RON2 block: inactive

Results for O=C(COC(=O)c1ccc[nH]c1=O)NCCc1ccc(Cl)cc1Cl ?
AmpC no deterg: inactive; SARS PLP yeast: inactive; AmpC inh detg: inactive; Cycloheximide cs: 79; Shiga toxin inh: 98; AMA1 RON2 block: inactive

How did Brc1ccccc1OCCCOc1cccc2cccnc12 do in these assays?
AmpC no deterg: inactive; SARS PLP yeast: inactive; AmpC inh detg: inconclusive; Cycloheximide cs: 33.3; AMA1 RON2 block: inactive

How did CN(C1CCCCC1)S(=O)(=O)c1cccc2nsnc12 do in these assays?
AmpC no deterg: inactive; SARS PLP yeast: inactive; AmpC inh detg: inactive; Cycloheximide cs: inactive; Shiga toxin inh: inactive; AMA1 RON2 block: inactive

What do the screens show for `CCc1ccc(NC(=O)c2ccccc2Br)cc1`?
AmpC no deterg: inactive; SARS PLP yeast: inactive; AmpC inh detg: inactive; Cycloheximide cs: 34.6; Shiga toxin inh: 61.0; AMA1 RON2 block: inactive

What do the screens show for `CNC(=O)c1[nH]nc2c1CCc1cc(OC)ccc1-2`?
AmpC no deterg: inactive; SARS PLP yeast: inactive; AmpC inh detg: inactive; Cycloheximide cs: 57; Shiga toxin inh: 87; AMA1 RON2 block: inactive
